The supplement of paper PMC9023506
Where a name gives a salt, the structure may show the parent alone.

Tested on: Danio rerio larvae (5 dpf)
Assay: excitability to 1-s acoustic pulses, difference vs DMSO (percentage points (treated minus DMSO)); higher = more of the behaviour than the DMSO vehicle control
Conditions: 10 µM; exposure time: 3 h pre-incubation + 3 h imaging
Procedure, shortened: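 5-dpf wild-type zebrafish larvae in 96-well ProxiPlates were exposed to library drugs at 10 µM (diluted 1000× from DMSO stocks into egg water). There were 48 larvae per drug, exposed 3 h before and 3 h during imaging at 28.5 °C. Images taken every 6 s covered a 3-h program of rest, moving coloured lines and acoustic pulses, and an ImageJ macro scored movement and upper-half location. Each behaviour score is the treated-group mean minus the DMSO vehicle mean, in percentage points.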

Row | Structure (SMILES) | excitability to 1-s acoustic pulses
1 | CN(C)CC/C=C1/c2ccccc2COc2ccc(CC(=O)O)cc21 [Olopatadine hydrochloride] | 3.92
2 | CN(C)CCc1c[nH]c2ccc(Cn3cncn3)cc12 [Rizatriptan benzoate] | -3.58
3 | Cc1cc(C2CCCCC2)n(O)c(=O)c1 [Ciclopirox] | 5.96
4 | N#Cc1ccc2[nH]cc(CCCCN3CCN(c4ccc5oc(C(N)=O)cc5c4)CC3)c2c1 [Vilazodone hydrochloride] | 16.8
5 | CC(CCc1ccc(O)cc1)NCCc1ccc(O)c(O)c1 (configuration not stated) [Dobutamine hydrochloride] | 5.75
6 | CCOC(=O)N1CCC(=C2c3ccc(Cl)cc3CCc3cccnc32)CC1 [Loratidine] | -6.95
7 | CCN(Cc1ccncc1)C(=O)C(CO)c1ccccc1 (configuration not stated) [Tropicamide] | 0.232
8 | C[C@]12CC[C@@H]3c4ccc(O)cc4C[C@@H](CCCCCCCCC[S+]([O-])CCCC(F)(F)C(F)(F)F)[C@H]3[C@@H]1CC[C@@H]2O (some centres not stated) | 2.14
9 | Clc1ccc(COC(Cn2ccnc2)c2ccc(Cl)cc2Cl)c(Cl)c1 (configuration not stated) [Miconazole nitrate] | -0.632
10 | OCCN1C[C@H](O)[C@@H](O)[C@H](O)[C@H]1CO [Miglitol] | 5.41
11 | CC(=O)O[C@H]1C(=O)[C@@]2(C)[C@H]([C@H](OC(=O)c3ccccc3)[C@]3(O)C[C@H](OC(=O)[C@H](O)[C@@H](NC(=O)c4ccccc4)c4ccccc4)C(C)=C1C3(C)C)[C@]1(OC(C)=O)CO[C@@H]1C[C@@H]2O [Taxol] | -0.779
12 | N#Cc1ccc(C(c2ccc(C#N)cc2)n2cncn2)cc1 [Letrozole] | -0.518
